An excerpt weighted towards active compounds, which were near 19% of everything screened.
DT40 TDP1 CPT – DT40-hTDP1 cell growth loss with CPT; actives 12% (n = 420,000); chicken DT40 Tdp1-/-;hTDP1 cells + 20 nM CPT, ATP luminescence, 48 h; Potency, µM (top dose mostly 46.2 µM), most hits filed as inhibitors; also: nearly all actives have a fitted effect of over 55% in size
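Cell growth measured by CellTiter-Glo luminescence after a minimum 48 h, 37 C compound exposure with 20 nM CPT in Tdp1-knockout DT40 cells stably expressing hTDP1, seeded 400/well; qHTS titration format.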
KB-3-1 tox – KB-3-1 parental cell cytotoxicity; KB-3-1 viability, CellTiter-Glo ATP luminescence, 72 h; Potency, µM (top dose mostly 46.1 µM), actives largely listed as cytotoxic; actives 1.4% (n = 400,000); also: nearly all actives have a fitted effect of over 60% in size
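Here the drug-naive KB-3-1 line serves as comparator for MDR sub-line selectivity; cells received compound titrations, 72 h at 37 °C, then CellTiter-Glo readout.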
HT1080-NT tox – kills 2HG-producing HT-1080-NT fibrosarcoma cells. HT-1080-NT fibrosarcoma viability, CellTiter-Glo ATP luminescence, 48 h. Potency, µM (series often up to 46.1 µM), most hits filed as cytotoxic. actives 1.6% (n = 360,000);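 also: NT is the 2HG producing partner of a matched IDH1 knockdown line; nearly all actives have a fitted effect of over 55% in size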
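750 cells/well, RPMI + 5% FBS; 2 h settle, compound pin-transfer, 48 h at 37 degrees C. CellTiter-Glo 10 min RT, luminescence. Normalized to DMSO and media-only wells.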
KB-V1 cytotox – kills drug-selected multidrug resistant KB-V1 cells; actives 3.4% (n = 400,000); KB-V1 MDR cells viability, CellTiter-Glo, 72 h; Potency, µM (highest dose often 46.1 µM), usual class: cytotoxic; AID 1347076; also: nearly all actives have a fitted effect of over 60% in size
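Cytotoxicity toward P-gp-expressing KB-V1 cells was determined as loss of CellTiter-Glo luminescence after 72 h at 37 degrees C. Compounds were tested in quantitative HTS format across a concentration range, with curves fitted to normalized data.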
HT1080 IDH1KD tx – HT-1080 IDH1 knockdown cell toxicity (counter line); HT-1080 IDH1 knockdown viability, ATP luminescence, 48 h; Potency, µM (doses to about 46.1 µM), actives largely listed as cytotoxic; actives 2% (n = 360,000)
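After a 2 h attachment period, IDH1KD HT-1080 cells took pin-transferred compound for 48 h at 37 °C; ATP-based luminescence after 10 min room-temperature reagent incubation reported viability.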
TDP1 cell noCPT – qHTS for Inhibitors of human tyrosyl-DNA phosphodiesterase 1 (TDP1): qHTS in cells in absence of CPT | AID 686978, 2013 | actives 15% (n = 420,000) | DT40 Tdp1-/- hTDP1 cells, no CPT, ATP luminescence, 48 h | Potency, µM (series often up to 46.2 µM), usual class: inhibitors; also: nearly all actives have a fitted effect of over 55% in size
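Seeded 400 DT40-hTDP1 cells/well (vehicle DMSO, no 20 nM CPT); pinned compounds; ≥48 hr at 37 °C; CellTiter-Glo luminescence as viability measure.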
Hits are given with their value; n = inactive; u = inconclusive; x = not tested or not shown; ! = not confirmed by another sample; [ ] = remark or other dose. Calls follow the shape of the dose curve; as a rule, active = well fitted curve in the direction sought with a large enough effect; inconclusive = small, poorly fitted or top-dose-only effect, or another doubt; inactive = no such curve, though single readings can be large; an effect the other way counts as inactive or inconclusive.

SMILES | DT40 TDP1 CPT | KB-3-1 tox | HT1080-NT tox | KB-V1 cytotox | HT1080 IDH1KD tx | TDP1 cell noCPT
CCOc1ccc2[nH]c(=O)c(CN(CCc3ccccc3)C(=O)N3CCCC3)cc2c1 | 12.6µM | n | n | n | n | u
COc1ccccc1-c1ccc2c(c1)C(C)(Cc1cccc(F)c1)C(=O)N2 (configuration not stated) | u | u | u | 21µM | u | u
CCCCCCCCN1[C@@H](CC(=O)O)c2cc(C(F)(F)F)ccc2S1(=O)=O | u | n | n | n | n | u
Clc1ccccc1CNCC1CCCO1 (configuration not stated) | n | n | n | n | n | n
O=[N+]([O-])c1cccnc1Sc1ccc(F)cc1 | n | n | n | n | n | n
Cn1nnnc1SCC1=C(C(=O)O)N2C(=O)[C@@H](NC(=O)[C@H](OC=O)c3ccccc3)[C@H]2SC1 | n | x | x | x | x | n
COc1ccc(NC(=O)CN2CCN(CC(=O)Nc3ccccc3Cl)CC2)c(OC)c1 | 18.4µM | n | n | n | n | 18.4µM
COc1ccccc1-c1csc(Nc2ccc(Oc3ccccc3)cc2)n1 | 18µM | n | n | n | n | u
COc1c(F)c(F)c(C(=O)Nc2cccc(Cl)c2N2CCOCC2)c(F)c1F | 15µM | n | n | u | n[9.24 µM] | 21µM
Cc1ccc2[nH]c3c(NCc4ccco4)ncnc3c2c1 | 23µM | 13µM | n | 18µM | n | 18µM
O=C1c2cc(Cl)ccc2-c2c(O)cc(Cl)cc21 | u | u | 9.2µM | u | 23.1µM | 14.6µM
CCN(CC)C1=CC(=[N+]2CCCC2)CC(C)(C)C1 | 0.52µM | u | u | n | u | 0.52µM
N[C@@H](C(=O)O)[C@@H](CC(=O)O)c1ccc(Cl)cc1 | n | x | x | x | x | n
Cc1cc(CNC(=O)c2cnn(-c3ncc4c(n3)-c3ccccc3CC4)c2C2CC2)on1 | 16.4µM | x | x | x | x | u
COc1ccc(NC(=O)CSc2cn(CCNC(=O)c3ccc(OC)cc3)c3ccccc23)cc1 | u | n | x | n | x | 25.9µM
CN1OC[C@@H]2CN(Cc3ccccc3)[C@H](c3cccc(Oc4ccccc4)c3)C[C@@H]21 | 26µM | n | n | n | n | 23µM
Brc1ccc(C2Nc3cccc4cccc(c34)N2)o1 | 21µM | n | u | n | n[9.24 µM] | 18µM
CCc1nc2ccc(C(=O)Nc3ccc(OC)c(OC)c3)cn2c1N(C)Cc1cccs1 | u | n | n | n | n | u
O=C(NCSc1ccccc1)c1ccccc1 | u | n | n | n | n | n
CCN(CCNC(=O)CN1CCN(Cc2ccc(Cl)cc2)C1=O)c1ccccc1 | u | n | n | u | n | u
C=CC(=O)Nc1cccc(Oc2cc(Cl)nc3[nH]ccc23)c1 | 16.4µM | u | u | 18.4µM | u | u
CC(=O)Nc1cccc(C(=O)N2CCC(n3nccc3NC(=O)CC(C)C)CC2)c1 | n | x | n | x | n | n
COc1ccc2c(c1)OC/C(=C/c1cccs1)C2=O | n | n | n | n | n | u
CC(C)(C)c1ccc(CN2N=C(/C=C/c3ccccc3)CCC2=O)cc1 | n | n | u | n | u | n
CCOC(=O)N1CCN(C2=C(NS(=O)(=O)c3ccc(C)cc3)C(=O)c3ccccc3C2=O)CC1 | 8.2µM | n | u | u | u | u
SMILES | DT40 TDP1 CPT | KB-3-1 tox | HT1080-NT tox | KB-V1 cytotox | HT1080 IDH1KD tx | TDP1 cell noCPT
COc1cc(NC(=O)COC(=O)CCc2cc(OC)c(OC)c(OC)c2)cc(OC)c1 | n | n | n | n | n | n
Cc1ncsc1C(=O)NCc1ccc(N2CCCC2=O)cc1 | u | n | n | 16µM | n | n
COc1cc(C(=O)Nc2ccc(-c3nnc(-c4ccco4)o3)cc2)cc(OC)c1OC | u | n | n | u | n | u
COc1ccc(-n2nc(C(=O)NCC(=O)NCC3CCCO3)c3ccccc3c2=O)cc1Cl (configuration not stated) | n | n | n | 9.2µM | n | n
CCOC(=O)c1ccc(NC(=O)COc2cccc3c(=O)n(C)ccc23)cc1 | 20.6µM | n | x | n | x | 18.4µM
CC(C)(C)CC(=O)Nc1cc2c3c(c1)CCC(=O)N3CCC2 | n | n | n | n | n | n
O=C1[C@H]2[C@@H](c3ccccc3)N[C@]3(CCCN(Cc4ccccc4)C3=O)[C@H]2C(=O)N1Cc1ccccc1 | n | n | n | n | n | u
Cc1cc2n(n1)C(c1ccccc1)CC(c1ccc(Br)cc1)=N2 (configuration not stated) | 16.4µM | n | n | n | n | u
O=C(CC1N=C2c3ccccc3N=C(SCc3ccc(F)cc3)N2C1=O)NCc1ccc2c(c1)OCO2 (configuration not stated) | u | n | x | n | x | u
Cc1cc(Cl)n2c(nc3ccccc32)c1C#N | 0.41µM | n | 9.2µM | u | 7.3µM | 0.46µM
CCS(=O)(=O)Nc1cc(C(=O)N2CCCN(C=O)CC2)c2c(c1)nc(-c1ccccc1)n2C | n | x | x | x | x | n
C[C@H]1CCCCO[C@H](CN(C)C(=O)C2CCCCC2)[C@@H](C)CN([C@@H](C)CO)C(=O)c2cc(NC(=O)NC3CCCCC3)ccc2O1 | 21µM | n | n | u | n | 21µM
COc1cc(/C=N/NC(=S)NCCc2ccccc2)cc(OC)c1OC | 25.9µM | n | n | n | n | 16.4µM
COc1cc2nc(N3CCCN(C)CC3)nc(OC3CCN(C)CC3)c2cc1OC | u | n | x | n | x | 14.1µM
Cc1ccc(NC(=O)CCC(=O)NNC(=O)COc2ccc([N+](=O)[O-])cc2)c(C)c1 | n | n | n | n | n | n
Cn1cnnc1SCC(=O)NN(c1ccccc1)c1ccccc1 | n | n | n | n | n | n
Cn1c(=O)c2c(nc(N3CCOCC3)n2Cc2ccccc2)n(C)c1=O | u | n | x | n | x | 25.9µM
Brc1cccc(-c2n[nH]c(-c3ccccc3)n2)c1 | u | n | n | n | n | 23.1µM
COC(=O)c1c(C(=O)c2ccc(Br)cc2)n(C)c2ccccc12 | u | u | n | 21µM | n | u
Cc1cc(C)cc(NC(=O)c2ncn(-c3ccccc3)n2)c1 | n | n | x | n | x | u
Cc1c(C(=O)NC(=S)Nc2ccc(NC(=O)c3cccs3)cc2)cccc1[N+](=O)[O-] | u | u | u | u | n[9.24 µM] | 13µM
COC(=O)c1sc(NC(=O)c2ccc3c(c2)OCO3)c(C#N)c1C | n | n | n | u | n | n
CN1CCN(CCCNC(=O)Cn2ncc3c4ccccc4n(C)c3c2=O)CC1 | n | n | n | n | n | n
CCc1cc2c(N3CCN(c4ccccc4)CC3)ncnc2s1 | 13µM | n | n | u | n | 12µM

Assay outcomes from PubChem.
